# According to PubChem BioAssay AID1345085 (National Center for Advancing Translational Sciences (NCATS), 2018):
# Records with an inconclusive call do not appear. Calls of active or inactive are those of the source. Calls follow the shape of the dose curve; as a rule, active = well fitted cell-killing curve with a large enough effect; inconclusive = small, poorly fitted or top-dose-only effect, or effect the other way; inactive = no such curve, though single readings can be large or run the other way.
# Tested on: PA-1
# Test: Confirmatory qHTS for gynecologic anti-cancer compounds from libraries of approved drugs and bioactive compounds; also: nearly all actives have a fitted effect of over 55% in size
# Settings: gynecologic cancer cell panel viability, ATPlite luminescence, 48 h; series mostly up to 57.6 µM
# Summary of the method: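 ATP-based luminescent viability (ATPlite) after 48 h drug treatment at 37 °C, 5% CO2, across 57.5 uM–0.977 nM in 1:3 steps. Cells seeded at 1,000 per well 16 h beforehand; IC50 values computed, HEK 293T as selectivity control.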
# Potency is read from the fitted curve at half-maximal effect.
row,SMILES,Potency
1,C=C(C)[C@H]1Cc2c(ccc3c2O[C@@H]2COc4cc(OC)c(OC)cc4[C@@H]2C3=O)O1,27.3 nM (active)
2,Cc1sc2c(c1C)C(c1ccc(Cl)cc1)=NC(CC(=O)OC(C)(C)C)c1nnc(C)n1-2 (stereo not drawn),1530 nM (active)
3,C[C@H]1CCC/C=C/C2C[C@H](O)C[C@H]2[C@H](O)/C=C/C(=O)O1 (stereo partly drawn),172 nM (active)
4,CCOc1ccccc1-n1c(C(C)N2CCN(C(=O)COc3ccc(Cl)cc3)CC2)nc2ccccc2c1=O (stereo not drawn),13700 nM (active)
5,O=C(O)Cc1ccccc1,inactive
6,C/C=C(/C)C(=O)O[C@H]1C(C)=C2[C@H]([C@@H]1OC(=O)CCCCCCC)[C@@](C)(OC(C)=O)C[C@H](OC(=O)CCC)[C@@]1(O)[C@H]2OC(=O)[C@@]1(C)O,48.5 nM (active)
7,CCNC(=O)C[C@@H]1N=C(c2ccc(Cl)cc2)c2cc(OC)ccc2-n2c(C)nnc21,4320 nM (active)
8,C[C@]12CC[C@H]3[C@@H](CCC4=CC(=O)CC[C@@H]43)[C@@H]1CC[C@@H]2OC(=O)CCc1ccccc1,inactive
